PNC assembly inh: perinucleolar compartment assembly inhibition; PC3M PTB-GFP, PNC prevalence imaging, 16 h; active compounds read low; 140,000 tested, 3.1% active; activity change (PNC), negative = inhibition, % at 10 µM;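 active = readout at or below -70, meaning at least 70% loss of cells showing the perinucleolar compartment, a nuclear body marking cancer cells; inconclusive = readout between -30 and a set limit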;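 also: plate controls were DMSO wells for no effect and camptothecin positive control wells for full effect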
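Read-out is percentage of cells bearing a perinucleolar compartment, from automated 20x imaging of fixed, Hoechst-stained PC3M PTB-GFP cells. Cells were seeded 4 h, then exposed 16 h to compound (23 nl of library stock) in duplicate plates.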
HPGD inh: HPGD (human) dehydrogenase inhibition. purified HPGD, NADH fluorescence kinetic, PGE2 substrate. AID 894. Potency, µM, for the others: at the highest dose activity change, negative = inhibition, actives largely listed as inhibitors. P15428. 150,000 tested, 4.3% active; also: potency is read from the fitted curve at half-maximal effect
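20 nM HPGD preincubated 15 min at room temperature with compound in 50 mM Tris-HCl pH 8, 0.01% Tween 20. Started with 1 mM NAD+ and 30 uM prostaglandin E2; NADH fluorescence (360/450 nm) read 5 times over 30-s intervals, last minus first.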
ALDH1A1 inh: blocks purified human ALDH1A1 activity; P00352; Purified ALDH1A1, NADH fluorescence, propionaldehyde substrate; Potency, µM (top dose mostly 75.3 µM), for the others: at the top dose activity, negative = inhibition, most hits filed as inhibitors; 220,000 tested, 7.3% active; AID 1030;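 also: potency is read from the fitted curve at half-maximal effect; plate controls were no enzyme wells and a reference inhibitor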
Target sequence (P00352 whole entry, looked up): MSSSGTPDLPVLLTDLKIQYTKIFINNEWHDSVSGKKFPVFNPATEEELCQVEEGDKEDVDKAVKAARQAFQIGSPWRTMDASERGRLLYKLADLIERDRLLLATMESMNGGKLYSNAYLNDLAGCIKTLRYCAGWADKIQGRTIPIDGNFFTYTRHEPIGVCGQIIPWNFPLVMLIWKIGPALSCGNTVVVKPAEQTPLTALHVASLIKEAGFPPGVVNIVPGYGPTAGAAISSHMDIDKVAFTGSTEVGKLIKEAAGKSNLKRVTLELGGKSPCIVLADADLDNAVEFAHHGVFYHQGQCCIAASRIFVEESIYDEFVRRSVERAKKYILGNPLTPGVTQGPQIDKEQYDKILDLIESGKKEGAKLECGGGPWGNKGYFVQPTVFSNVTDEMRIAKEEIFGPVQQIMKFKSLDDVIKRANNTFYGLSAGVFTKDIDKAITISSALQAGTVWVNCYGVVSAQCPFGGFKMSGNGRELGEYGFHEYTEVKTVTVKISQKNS
IMPase Li cell: IMPase inhibition in cells with lithium potentiation. 210,000 tested, 0.35% active. Potency, µM (doses to about 59.4 µM), inactives show at the top dose activity, negative = IMPase inhibition, most hits filed as inhibitors. CHO-M1 cells, IP1 TR-FRET (IP-One), carbachol + lithium. AID 1457; active = well fitted inhibition curve with a large enough effect; inconclusive = small, poorly fitted or top-dose-only effect; inactive = no such curve, though single readings can be large or run the other way;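 also: IP1 builds up when IMPase is blocked and the TR-FRET signal falls; potency is read from the fitted curve at half-maximal effect; plate controls were basal vehicle for no effect and high inhibitor control for full effect; nearly all actives have a fitted effect of over 50% in size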
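Steps: plate 2000 CHO-M1 cells per well and culture 16–30 h; add compound and lithium; incubate 30 min, 37C; add d2-IP1 tracer and Eu cryptate anti-IP1 antibody in lysis buffer; read after 10 min at room temperature.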
IMPase cell inh: cell-permeable inhibitors of inositol monophosphatase (IMPase); P97697; CHO-M1 cells, IP1 accumulation, HTRF TR-FRET ratio; inhibition (IP1 accumulation), % at 46.1 µM; 120,000 tested, under 10 active; AID 901; active = well fitted curve in the direction sought with a large enough effect in the signal ratio, not every such curve was filed as active; inconclusive = small, poorly fitted or top-dose-only effect, or a change in a side signal; inactive = no such curve, though single readings can be large or run the other way; the % refers to the signal ratio;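 also: cells stimulated with carbachol in lithium chloride buffer; plate controls were DMSO basal wells for no effect and reference inhibitor wells for full effect; higher means more IMPase inhibition seen as more IP1 and lower FRET ratio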
Target sequence (P97697 whole entry, looked up): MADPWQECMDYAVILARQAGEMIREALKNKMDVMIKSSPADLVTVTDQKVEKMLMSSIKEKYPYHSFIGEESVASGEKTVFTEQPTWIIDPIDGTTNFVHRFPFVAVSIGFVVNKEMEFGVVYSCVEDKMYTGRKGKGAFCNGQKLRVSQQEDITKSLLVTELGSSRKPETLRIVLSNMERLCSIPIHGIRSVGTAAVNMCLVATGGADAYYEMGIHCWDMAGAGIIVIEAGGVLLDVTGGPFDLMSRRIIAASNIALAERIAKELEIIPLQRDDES
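The IP-One HTRF competitive assay in carbachol-stimulated CHO-M1 cells quantifies cellular IP1. Compounds spanned up to 46 uM final, and activity is expressed as AC50 from concentration-response fits of the ratio and donor data.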
The depositor's hits bear a star; ? = inconclusive; . = not tested or not shown; [ ] = dose if it differs, or a comment. Shown are actives, neighbours in structure and some others; about 11% of the full set was active somewhere. Unless noted, calls follow the shape of the dose curve; as a rule, active = well fitted inhibition curve with a large enough effect (not every such curve was filed as active); inconclusive = small, poorly fitted or top-dose-only effect, or another doubt; inactive = no such curve, though single readings can be large or run the other way. Unless noted, % is scaled to controls: 0 for no effect and ±100 for the full control effect.

SMILES | PNC assembly inh | HPGD inh | ALDH1A1 inh | IMPase Li cell | IMPase cell inh
O=c1nc2ccccc2c(NS(=O)(=O)c2ccccc2)n1-c1ccccc1 | 9.2 | -21.3% | 0.891µM* | 5.4%[38.3 µM] | 0.3
C=COCCNC(=S)Nc1ccccc1 | . | . | 0.9% | 24.9% | .
Cc1nc2scc(-c3cccs3)c2c(=O)[nH]1 | ? | 22.4µM* | 11.2µM* | 24.4%[38.3 µM] | -2.8
COc1ccc(S(=O)(=O)NCC2CCCN(C(=O)C3CCCC3)C2)cc1 (centres undefined) | . | . | 3.55µM* | 10.5% | .
CCCCCn1ccc(=N)cc1 | -84.0* | -0.9% | ? | 19.7%[38.3 µM] | 6.1
O=C(COc1ccccc1Cl)NC(=S)Nc1ccc(CN2CCOCC2)cc1 | 18.1 | 25.1µM* | -1.2% | 15.7% | .
CCOC(=O)N1CCN(C(=O)CSCc2ccccc2)CC1 | -2.1 | -7.0% | -13.6% | -3.9% | .
Cn1cc(-c2nnnn2-c2ccccc2)c(=O)c2ccccc21 | 30.4 | -12.2% | 7.08µM* | 13.1%[38.3 µM] | 1.9
CCOC(=O)C1CCCN(S(=O)(=O)c2ccc(C)cc2)C1 (centres undefined) | 132.0 | -12.2% | 8.91µM* | 9.4% | 2.1
CC1CCCC(C)N1C(=O)c1cc(-c2ccc(Cl)c(Cl)c2)on1 (centres undefined) | 86.3 | 17.8µM* | -18.8% | 14.1%[38.3 µM] | 9.5
CC(=O)NCCNc1ccc([N+](=O)[O-])cn1 | 30.4 | -15.9% | 3.9% | 0.3% | .
Cc1cc(SCC(=O)N/N=C/c2ccc(O)cc2O)c(C)cc1Br | ? | 20µM* | -7.0% | 35.1%[38.3 µM] | 2.1
O=C(NC1CC1)c1ccc(F)cc1Cl | 1.3 | 20µM* | -6.2% | 25.8%[38.3 µM] | -3.6
c1ccc2c(c1)OCC(c1nnc3sc(-c4cnccn4)nn13)O2 (centres undefined) | -21.5 | 25.1µM* | 8.91µM* | 20.3%[38.3 µM] | -2.3
CC(=O)c1ccccc1Oc1nc(CN2CCOCC2)nc2scc(-c3cccs3)c12 | 4.3 | -4.5% | 22.4µM* | 2.7%[38.3 µM] | 4.7
COC(=O)c1c(N)n(-c2cc(Cl)cc(Cl)c2)c2nc3ccccc3nc12 | . | . | . | . | 3.4
COC(=O)[C@@]1(Cc2ccc(F)cc2)[C@H]2c3cc(C(=O)N4CCCC4)n(CCCNc4ncc(C(F)(F)F)cc4Cl)c3C[C@H]2CN1C(=O)c1ccccc1 | . | -12.8% | 5.8% | -3.6% | .
CC(CCc1ccccc1)NC(=O)c1ccc(NC(=O)c2cccc(Br)c2)cc1 (centres undefined) | -113.4* | -13.7% | -5.3% | -16.0% | .
COc1cccc(-c2coc3ccc(Br)cc3c2=O)c1 | . | -5.3% | 6.7% | 15.4% | .
Cc1ccnc(NCn2nnc3ccccc32)c1 | 70.9 | -9.3% | 5.6% | -2.2%[38.3 µM] | 0.0
Cc1cccc(/C=C(\c2nc3ccccc3[nH]2)S(=O)(=O)c2ccccc2)c1 | -81.8* | -22.8% | 22.2% | -8.1% | 20.2
COc1ccc(Nc2nc3cc(Cl)c(Cl)cc3n3cnnc23)cc1Cl | . | . | . | . | 1.1
COc1ccc(-c2csc(N)n2)cc1F | . | . | 11.2µM* | 15.4% | .
COc1ccc(OC)c(N/C=C/C(=C(C#N)C#N)N(C)C)c1 | . | . | ? | -3.2% | .
CCOC(=O)c1sc2nc3c(cc2c1N)C(=O)CC(C)(C)C3 | 14.4 | -9.4% | 0.501µM* | -5.9% | .
SMILES | PNC assembly inh | HPGD inh | ALDH1A1 inh | IMPase Li cell | IMPase cell inh
O=C(CCN1CCN(c2ccccc2F)CC1)c1ccc(Br)cc1 | ? | . | ? | . | 0.1
CCN1C(=O)[C@H]2[C@H]3[C@H](O)[C@H](O)C/C(=N/NC(=O)OCc4ccc(OC)cc4)[C@@H]3CC[C@@H]2C1=O | . | . | -4.1%[13.5 µM] | . | .
CC1(C)Cc2c(sc3[nH]c(=S)n(Cc4ccco4)c(=O)c23)CO1 | -8.6 | 22.4µM* | 5.01µM* | 3.55µM* | -21.4
Cc1ccccc1NC(=O)COc1ccc2c(c1)OC(C)(C)CC2=O | . | . | 14.1µM* | . | .
O=C(Cn1ccc2ccccc2c1=O)NCCC(=O)NC1CCN(Cc2ccccc2)CC1 | -85.9* | -13.5% | -1.6% | 29.0%[38.3 µM] | 6.3
CC1=NN(C(=O)c2ccc(Cn3cc(Br)c([N+](=O)[O-])n3)o2)C(O)(C(F)(F)F)C1 (centres undefined) | -113.8* | -6.3% | 3.2% | -9.4% | .
CC(C)NS(=O)(=O)c1ccc(OCC(=O)N2CCN(c3ccccc3F)CC2)cc1 | . | . | . | . | -1.2
CC1(C)CC(=O)c2cc3c(N)c(C(=O)NCc4ccccc4)sc3nc2C1 | 88.1 | 0.8% | ? | -5.5%[38.3 µM] | 5.9
O=C(CSc1nnc(-c2ccco2)n1Cc1ccco1)NCc1ccccc1 | -94.2* | -21.3% | -9.6% | 23.9%[38.3 µM] | 2.2
Cc1cccc(NC(=S)NNC(=O)c2csc3c2CCC(C)C3)c1 (centres undefined) | -16.5 | -8.1% | 22.4µM* | 21.5%[38.3 µM] | -1.9
O=C1CSC(=S)N1N=C1CCCCCC1 | ? | -29.1% | -6.5% | -9.9% | 2.6
c1ccc(CNc2ccnc(-c3cccnc3)n2)cc1 | . | . | -16.2% | 15.0% | .
COC(=O)N1C(c2ccccc2)=Cc2ccccc2C1C1(C(=O)OC)CCCC1=O (centres undefined) | . | -7.0% | -3.8% | 6.1% | .
CC(C)(C)c1ccc(Cn2nnc3c(=O)[nH]c(C4CCCN(C(=O)Cc5cccs5)C4)nc32)cc1 (centres undefined) | -24.7 | -6.7% | ? | 23.0%[38.3 µM] | -3.8
COCC(=O)N1CCC2(CCCN(C(=O)Nc3ccc(OC)cc3)C2)CC1 | . | -7.3% | -1.1% | 5.9% | .
Cc1cc(NC(=O)CSc2nc3ccccc3c(=O)n2-c2ccccc2)no1 | ? | -28.3% | ? | 7.08µM* | 3.4
Cc1ccc(O)c(C(=O)c2cnc3c(c2)c(-c2ccc(F)cc2)c(C#N)c(=O)n3C)c1 | . | . | -4.4% | 12.0% | .
CC1CN(c2ccccc2)NC1=O (centres undefined) | . | . | 1.7% | -5.5% | .
CNC(=O)c1ccc(Nc2nnc(-c3ccc(C)c(S(=O)(=O)NCC4CCCO4)c3)c3ccccc23)cc1 (centres undefined) | 34.3 | 25.1µM* | ? | -1.8% | .
O=C(NCc1ccc2c(c1)OCO2)C1CCN(S(=O)(=O)N2CCCCC2)CC1 | 27.6 | -7.8% | 5.01µM* | -1.0% | .
CC(C)C(OC(=O)c1cc2occc2n1C)C(=O)NCc1ccc2c(c1)OCO2 (centres undefined) | -4.3 | 12.6µM* | ? | -3.9%[38.3 µM] | 5.6
Cc1nc2ccccc2c(=O)n1/N=C/c1ccc(N(C)C)cc1 | -12.6 | -6.2% | 15.8µM* | 6.1%[38.3 µM] | -1.9
N#CCCn1cc(C(N)=O)c(-c2cccs2)n1 | . | . | -7.7% | -2.4% | .
O=C(CSc1ccc(Cl)cc1)NN=C1CCCCCC1 | . | . | ? | -9.9% | .
CCOc1ccc(N2C(=O)CC(Sc3nccc(C)n3)C2=O)cc1 (centres undefined) | ? | -5.4% | ? | 5.2%[38.3 µM] | -0.4
O=C(C1=NN[C@@H]2C(=O)N(c3cccc(F)c3)C(=O)[C@H]12)c1cnccn1 | . | . | 6.31µM* | . | .

Compound activity: PubChem, National Center for Advancing Translational Sciences (NCATS)
